TrxR1 substrate: qHTS Assay for Substrates of Mammalian Selenoprotein Thioredoxin Reductase 1 (TrxR1): qHTS; purified TrxR1 substrate turnover, NADPH consumption readout; AID 588456, 2011; 0.01% of 390,000 active; Thioredoxin reductase 1, cytoplasmic (Rattus norvegicus), O89049; Potency, µM (titrated, usually from 114 µM), without a hit: top-dose activity change, negative = substrate turnover; further: potency means the concentration at half of the fitted maximal effect; on the % scale 0 is the no-effect control and ±100 the full control effect; nearly all actives have a fitted effect of over 50% in size
Target sequence (O89049 whole entry, looked up): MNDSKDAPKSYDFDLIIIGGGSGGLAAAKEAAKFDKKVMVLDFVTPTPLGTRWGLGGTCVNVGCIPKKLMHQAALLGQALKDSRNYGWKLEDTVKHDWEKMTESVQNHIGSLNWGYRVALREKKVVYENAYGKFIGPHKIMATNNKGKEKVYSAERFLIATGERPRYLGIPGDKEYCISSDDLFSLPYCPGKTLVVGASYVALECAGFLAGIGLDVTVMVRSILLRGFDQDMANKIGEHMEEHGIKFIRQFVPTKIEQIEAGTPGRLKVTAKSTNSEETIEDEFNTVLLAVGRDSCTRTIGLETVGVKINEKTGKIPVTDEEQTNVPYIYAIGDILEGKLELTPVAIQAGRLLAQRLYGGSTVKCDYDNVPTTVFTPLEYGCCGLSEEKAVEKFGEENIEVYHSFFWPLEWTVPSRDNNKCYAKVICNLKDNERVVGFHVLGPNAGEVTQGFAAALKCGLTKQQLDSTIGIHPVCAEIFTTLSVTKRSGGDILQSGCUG
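Rat TrxR1, dispensed at 90 nM, was prereduced with 400 uM NADPH (final) for 5 min at ~22 deg C, then incubated with compound 15 min before 400 uM selenite. A first-read NADPH fluorescence drop versus no-compound background flagged substrates.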
pAkt inh: HTS Assay for Inhibitors of Akt Phophorylation: Primary Screen. Neuro2A IGF-stimulated pAkt S473 HTRF, 20 min; hits give low values. activity change, % for hits at 50 µM. 0.32% of 360,000 active. AID 651550, 2012; in the data active means activity change below about -80%; inconclusive means mostly about -51% to -80%; further: on the % scale 0 is the no-effect control and ±100 the full control effect
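Neuro2A cells (4,500/well, DMEM with 0.5% FBS) were treated with compound at a single 50 µM final concentration, stimulated with 6 nM IGF for 20 min at 37 °C, and lysed. Phospho-Akt Ser473 was read by HTRF as 665/615 ratio ×10^4.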
Pin1 inhibitor: qHTS Assay to Find Inhibitors of Pin1 | Pin1 FP peptide displacement, HiFluor488, 10 min | Potency, µM (highest dose often 115 µM), for the others: at the top dose activity, negative = inhibition, most hits filed as inhibitors | 0.009% of 390,000 active; active means well fitted inhibition curve with a large enough effect in the polarisation, with a control signal flat, not every such curve was filed as active; inconclusive means small, poorly fitted or top-dose-only effect, or effect the other way, or a change in a side signal; inactive means no such curve, though single readings can be large or run the other way; the % refers to the polarisation; further: potency means the concentration at half of the fitted maximal effect; on the % scale 0 is the no-effect control and ±100 the full control effect
Target sequence (Q13526 whole entry, looked up): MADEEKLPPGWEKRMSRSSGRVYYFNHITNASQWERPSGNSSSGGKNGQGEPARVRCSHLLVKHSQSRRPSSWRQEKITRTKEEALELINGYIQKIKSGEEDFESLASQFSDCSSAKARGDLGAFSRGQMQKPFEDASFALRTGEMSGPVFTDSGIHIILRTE
rTrxR1 inhibitor: qHTS Assay for Inhibitors of Mammalian Selenoprotein Thioredoxin Reductase 1 (TrxR1): qHTS; recombinant rTrxR1, NADPH fluorescence consumption, selenite substrate; AID 588453, 2011; Thioredoxin reductase 1, cytoplasmic (Rattus norvegicus), O89049; Potency, µM (highest dose often 114 µM), inactives show top-dose activity change, negative = inhibition, most hits filed as inhibitors; 1% of 390,000 active; further: potency means the concentration at half of the fitted maximal effect; on the % scale 0 is the no-effect control and ±100 the full control effect; nearly all actives have a fitted effect of over 65% in size
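Rat TrxR1 (90 nM in the dispensed reagent) was pre-reduced with 400 uM NADPH for 5 min at room temperature, then incubated with compound for 15 min. After 400 uM selenite was added, NADPH fluorescence (Ex 340/Em 450 nm) was followed for 8 min.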
N370S GC: qHTS Assay for Inhibitors and Activators of N370S glucocerebrosidase as a Potential Chaperone Treatment of Gaucher Disease; 0.092% of 330,000 active; AID 2101, 2009; Potency, µM (top dose mostly 59.4 µM), for inactives: at the highest dose activity change, negative = inhibition, usual class: inhibitors; N370S GC spleen homogenate, 4MU-glucoside fluorescence;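 further: potency means the concentration at half of the fitted maximal effect; 0% = full enzyme activity and -100% = no enzyme basal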
AT treatment: qHTS Assay for Identifying a Potential Treatment of Ataxia-Telangiectasia. F2112 A-T fibroblasts, KAP-1 phosphorylation AlphaLISA; neocarzinostatin DNA damage 30 min before lysis. 0.19% of 320,000 active. AID 485349, 2010. Potency, µM (series often up to 57.5 µM), for the others: at the top dose activation, most hits filed as activators; further: potency means the concentration at half of the fitted maximal effect; % of control where 0% means no effect; nearly all actives have a fitted effect of over 45% in size
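ATM-like activity read as KAP-1 phosphorylation via AlphaLISA donor/acceptor antibody pairs after lysis and 6 hr at 25C. Cells were ATM-null patient fibroblasts (F2112, hTERT), dosed 60 min, then exposed to the DSB inducer NCS for 30 min.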
Active calls of the source: *; i = inactive; ? = inconclusive; . = no result shown; ! = repeats disagree; [ ] = dose if it differs, or a comment. This is a sample that favours compounds with a hit; in the whole collection about 1.4% have one here. Unless noted, the call rests on the fitted dose curve; in most records, active means well fitted curve in the direction sought with a large enough effect; inconclusive means small, poorly fitted or top-dose-only effect, or another doubt; inactive means no such curve, though single readings can be large; an effect the other way counts as inactive or inconclusive.

SMILES | TrxR1 substrate | pAkt inh | Pin1 inhibitor | rTrxR1 inhibitor | N370S GC | AT treatment
Cc1cc(C)c(S(=O)(=O)NCCc2cc3c(C)ccc(C)c3[nH]c2=O)c(C)c1 | -1% | . | 9% | -5% | . | .
O=C(O)/C=C/C(=O)c1ccc2c(c1)NC(=O)CO2 | -3%[57.1 µM] | i | -14% | 2.8µM* | -7% | -1%
O=C(CC1Sc2ncnn2C1=O)Nc1ccc(Cl)cc1 (stereo not given) | 8%[57.1 µM] | i | 5% | ? | -5% | -4%
CC(C)(C)n1ncc2c(=O)n(Cc3ccc(Cl)cc3C(F)(F)F)cnc21 | -3% | . | . | 1% | . | .
COc1ccc(/C=C(/C(=O)c2cccs2)N2C=CC=CC2=C(C#N)C#N)cc1 | 2% | i | ? | 0.11µM* | 3% | 2%
CCOC(=O)C1CCN(Cc2c(O)ccc3ccccc23)CC1 | 16% | . | 1% | ? | 2% | 0%
Cc1cccc(NC(=S)NC(=O)CCc2ccccc2)c1C | 0% | i | -8% | ? | 2% | .
CC(C)c1ccc(-c2noc(SCC(=O)N3CCCCC3)n2)cc1 | -11%[57.1 µM] | . | ? | -9%[57.1 µM] | . | .
Cn1cnnc1SCC(=O)Nc1ccc(S(=O)(=O)N2CCCC2)cc1 | 12%[57.1 µM] | i | 2% | 15% | 4% | -4%
CCOc1ccccc1-c1nc(CN2CCN(C(=O)c3ccco3)CC2)c(C)o1 | -11% | i | -1% | ? | 3% | 5%
O=C(CCc1ccccc1)Nc1ncnc2c1C(c1ccccc1)c1c(ccc3ccccc13)O2 (stereo not given) | . | . | 50% | . | . | .
Cc1cc(Sc2nnc(N)s2)c2ccccc2n1 | 3% | i | 1% | 8.9µM* | 8% | 40µM*
CC1=C(/C=C/C(C)=C/C=C/C(C)=C\C(=O)O)C(C)(C)CCC1 | 3%[57.1 µM] | i | 3% | 35µM* | -2% | .
Nc1nc(-c2ccco2)c(-c2ccco2)s1 | 2% | i | ? | 50µM* | 1%[2.35 µM] | -6%
N.N.O=C(O)C1(C(=O)O)CCC1.[Pt+2] | 14%[57.1 µM] | . | . | 0.95µM* | . | .
CCc1cc(C(=O)c2ccc(C)cc2)c(NC(=O)CCl)s1 | -8% | i | -11% | 32µM* | -1% | -6%
CCOC(=O)c1nc(S(C)(=O)=O)ncc1Cl | 10% | i | -4% | 18µM* | 6% | -7%
C[C@@H]1[C@H](c2ccccc2)OCCS(=O)(=O)N1Cc1ccc(Cl)cc1 | 4% | . | . | 25% | . | .
CCCc1nnc(NC(=S)Nc2ccccc2)s1 | -4%[57.1 µM] | i | 12% | -11%[57.1 µM] | 3% | -3%
Cc1ccc(NC(=O)c2cc(-c3ccc(F)cc3)on2)cc1C | -8% | i | -10% | 3% | -1% | 2%
C=CCn1c(SCC(=O)NCC2CCCO2)nc2scc(-c3ccco3)c2c1=O (stereo not given) | 7% | i | 13% | -38% | 2% | 3%
O=C(CN(CCc1ccccc1)C(=O)CNS(=O)(=O)c1ccccc1)NCc1ccco1 | 5%[57.1 µM] | i | -6% | -56% | -7% | -11%
Cc1ccc(S(=O)(=O)CCc2nc3ccccc3s2)cc1C | -6% | . | 0% | -2% | -9% | 4%
O=C(CN1CCN(C(=O)c2ccco2)CC1)NCc1ccc(Cl)cc1 | 10% | i | 7% | 14µM* | -2% | 11%
CC1=C(C#N)C(=O)NC(=O)/C1=C/c1ccc(-c2ccc(S(N)(=O)=O)cc2)o1 | 3% | i | -11% | 8.9µM* | 0% | 8%
SMILES | TrxR1 substrate | pAkt inh | Pin1 inhibitor | rTrxR1 inhibitor | N370S GC | AT treatment
Cc1nc2ccccc2nc1-c1csc(-c2ccccc2)n1 | 0% | . | . | ? | . | .
CCCCNC(=O)c1ccc2nc(-c3ccco3)c(-c3ccco3)nc2c1 | -3% | i | . | 2.8µM* | -4% | 8%
Cc1ccc(NC(=O)Cn2c(=O)n(-c3ccccc3)c(=O)c3ccc(C(=O)NCc4ccc5c(c4)OCO5)cc32)cc1 | 15% | . | 6% | 4% | . | .
CCOc1ccccc1NC(=O)/C=C/C(N)=O | 10% | i | -1% | 25µM* | 5% | 6%
COc1ccc(N2CCN(C(=O)c3cnn(-c4ccc(OC)cc4)c3C3CCN(C(=O)OC(C)(C)C)CC3)CC2)cc1 | -2% | . | -4% | 10% | . | .
C=C(C)C(=O)N1CC2(CC(c3cccc(NC(=O)/C=C\C=C/C)c3)=NO2)C[C@H]1C(N)=O (stereo not given in full) | 2% | i | 15% | 20µM* | -1% | 3%
COc1ccc(-c2cc(-c3ccco3)[nH]c(=O)c2C#N)cc1OC | 46% | i | ? | 16µM* | ? | 5%
O=C(NN1C(=O)/C(=C/C=C/c2ccco2)SC1=S)c1ccccc1O | -17% | i | 11% | 56µM* | -12% | -7%
COc1cc2c(NC3CCN(C)CC3)nc(N3CCN(C)CC3)nc2cc1OCCCN(C)C | 67% | . | . | -34% | . | .
c1ccc2c(N3CCCCC3)nc(N3CCCC3)nc2c1 | 5% | i | ? | 8% | 19% | 22%
O=C(CS(=O)c1ccc(C(F)(F)F)cc1[N+](=O)[O-])Oc1ccc(Cl)cc1 (stereo not given) | -12% | i | ? | 50µM* | 1% | .
CC1(C)CC(=O)C2=C(C1)OC1=C(C(=O)CC(C)(C)C1)C2c1ccc(O)cc1O | 1% | i | 4% | 3.5µM* | -6% | -10%
O=C(OCC(=O)N(Cc1ccccc1)Cc1ccccc1)c1ccccc1NCCO | 31%[57.1 µM] | i | 2% | -12%[57.1 µM] | ? | 22µM*
COc1ccc2nc(-c3ccco3)c(-c3ccco3)nc2c1 | 28% | i | . | 8.9µM* | 5% | 6%
O=C(Cn1cc(COc2c(F)c(F)cc(F)c2F)nn1)c1ccc(O)cc1 | 0% | i | -6% | 50µM* | . | .
Nc1c(Cl)cc(C=O)cc1Cl | -6% | . | . | 0% | . | .
C[C@@H]1[C@H](c2ccccc2)OCCS(=O)(=O)N1Cc1ccc(F)cc1 | -1% | . | . | 8% | . | .
COc1ccc(C2NC(c3ccc4c(c3)OCO4)=CC(c3ccccc3O)N2)cc1OC (stereo not given) | -2%[0.0914 µM] | . | -1% | -15% | . | .
CCCc1c(C)c2ccc(O)c(CN3CCN(c4ccc(F)cc4)CC3)c2oc1=O | 74% | . | -15% | ? | . | .
Cc1ccc(SCCCn2cncn2)cc1 | 9%[57.1 µM] | -111%* | -10% | 11%[57.1 µM] | -6% | 2%
Cc1ccc(S(=O)(=O)CCC(=O)Nc2cc(Cl)ccc2-n2cncn2)cc1 | 5% | i | 7% | 13µM* | -20% | 0%
Cn1cc(P(=O)(c2ccccc2)c2ccccc2)c2ccccc21 | . | . | -1% | . | . | .

High-throughput results (PubChem)
